Experimental data reported in the supplement of paper PMC9262897, “Low-cost anti-mycobacterial drug discovery using engineered E. coli” (Nature Communications, 2022).
Counter-ions that a name gives are not always drawn. ± gives the standard deviation of the averaged measurements.

Columns and labels:
Test in all cases: growth (OD600 after 10 h); higher = more growth (less inhibition)
[1] = tested on: E. coli TESEC Alr+ wild-type control; details: compound 0.1 mM; raw OD600 reference: median of DMSO wells 0.241, cell-free background 0.041
Protocol: (§1)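 TESEC Mtb Alr E. coli, or the Alr+ wild-type control, in 384-well plates with Prestwick library compounds at 0.1 mM and 1% DMSO, across arabinose induction levels of 1E3 to 1E7 nM. Growth is read as OD600 after 10 h at 37 °C in triplicate biological replicates.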

E. coli TESEC Mtb Alr [2] = details: compound 0.1 mM
Protocol: as §1

E. coli TESEC Mtb Asd = details: compound 0.1 mM
Protocol: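 TESEC E. coli strains in which the native enzyme is deleted and replaced by arabinose-inducible Mtb Asd, DapB, CysH or TrpD, each grown in its selective medium. Strains were screened against the Prestwick library at 0.1 mM and 1% DMSO in 384-well format at low and high arabinose induction. Growth is read as OD600 after 10 h in triplicate.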

E. coli TESEC Mtb Alr [3] = details: compound 0.1 mM; remark: listed apart in the source
Protocol: (§2)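 TESEC Mtb Alr E. coli (ΔaraC ΔtolC ΔentC Δalr ΔdadX, arabinose-inducible Mtb Alr) or the Alr+ wild-type control strain, grown in defined M9-fructose medium without D-alanine in 96-well plates with Prestwick library compounds at 0.1 mM and 1% DMSO. Low Alr induction is 0.1 µM arabinose and high induction is 10 mM arabinose.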

[4] = tested on: E. coli TESEC Alr+ wild-type control; details: compound 0.1 mM; raw OD600 reference: median of DMSO wells 0.49, cell-free background 0.052
Protocol: as §2

[5] = arabinose 1000 nM, raw OD600 reference: median of DMSO wells 0.294, cell-free background 0.041
[6] = arabinose 10000 nM, raw OD600 reference: median of DMSO wells 0.264, cell-free background 0.041
[7] = arabinose 100000 nM, raw OD600 reference: median of DMSO wells 0.201, cell-free background 0.041
[8] = arabinose 1000000 nM, raw OD600 reference: median of DMSO wells 0.193, cell-free background 0.041
[9] = arabinose 10000000 nM, raw OD600 reference: median of DMSO wells 0.146, cell-free background 0.041
[10] = arabinose induction (level): High, raw OD600 reference: median of DMSO wells 0.331, cell-free background 0.041
[11] = arabinose induction (level): Low, raw OD600 reference: median of DMSO wells 0.417, cell-free background 0.041
[12] = arabinose 100 nM, raw OD600 reference: median of DMSO wells 0.413, cell-free background 0.052
[13] = arabinose 10000000 nM, raw OD600 reference: median of DMSO wells […], cell-free background 0.052

SMILES: Cc1onc(-c2ccccc2)c1C(=O)N[C@@H]1C(=O)N2[C@@H]1SC(C)(C)[C@@H]2C(=O)O [Oxacillin sodium]
- growth [1]: 0.246 ± 0.017
- growth (E. coli TESEC Mtb Alr [2]; [5]): 0.298 ± 0.017
- growth (E. coli TESEC Mtb Alr [2]; [6]): 0.249 ± 0.012
- growth (E. coli TESEC Mtb Alr [2]; [7]): 0.198 ± 0.015
- growth (E. coli TESEC Mtb Alr [2]; [8]): 0.187 ± 0.0051
- growth (E. coli TESEC Mtb Alr [2]; [9]): 0.14 ± 0.0038
- growth (E. coli TESEC Mtb Asd; [10]): 0.468 ± 0.036
- growth (E. coli TESEC Mtb Asd; [11]): 0.477 ± 0.0063
- growth (E. coli TESEC Mtb Alr [3]; [12]): 0.421 ± 0.0073
- growth (E. coli TESEC Mtb Alr [3]; [13]): 0.362 ± 0.0089

SMILES: CCS(=O)(=O)CCn1c([N+](=O)[O-])cnc1C [Tinidazole]
- growth [1]: 0.237 ± 0.0086
- growth (E. coli TESEC Mtb Alr [2]; [5]): 0.286 ± 0.011
- growth (E. coli TESEC Mtb Alr [2]; [6]): 0.256 ± 0.0041
- growth (E. coli TESEC Mtb Alr [2]; [7]): 0.198 ± 0.0079
- growth (E. coli TESEC Mtb Alr [2]; [8]): 0.169 ± 0.0069
- growth (E. coli TESEC Mtb Alr [2]; [9]): 0.139 ± 0.005
- growth (E. coli TESEC Mtb Asd; [10]): 0.345 ± 0.048
- growth (E. coli TESEC Mtb Asd; [11]): 0.405 ± 0.013
- growth (E. coli TESEC Mtb Alr [3]; [12]): 0.402 ± 0.0095
- growth (E. coli TESEC Mtb Alr [3]; [13]): 0.315 ± 0.0068

SMILES: CCCCOC(=O)c1ccc(O)cc1 [Butylparaben]
- growth [1]: 0.137 ± 0.0043
- growth (E. coli TESEC Mtb Alr [2]; [5]): 0.148 ± 0.0023
- growth (E. coli TESEC Mtb Alr [2]; [6]): 0.213 ± 0.0083
- growth (E. coli TESEC Mtb Alr [2]; [7]): 0.157 ± 0.0026
- growth (E. coli TESEC Mtb Alr [2]; [8]): 0.131 ± 0.0015
- growth (E. coli TESEC Mtb Alr [2]; [9]): 0.15 ± 0.0048
- growth (E. coli TESEC Mtb Asd; [10]): 0.174 ± 0.0066
- growth (E. coli TESEC Mtb Asd; [11]): 0.193 ± 0.017
- growth [4]: 0.399 ± 0.014
- growth (E. coli TESEC Mtb Alr [3]; [12]): 0.376 ± 0.029
- growth (E. coli TESEC Mtb Alr [3]; [13]): 0.304 ± 0.019

SMILES: CCCCC(=O)N(Cc1ccc(-c2ccccc2-c2nnn[nH]2)cc1)[C@H](C(=O)O)C(C)C [Valsartan]
- growth [1]: 0.249 ± 0.013
- growth (E. coli TESEC Mtb Alr [2]; [5]): 0.307 ± 0.0036
- growth (E. coli TESEC Mtb Alr [2]; [6]): 0.27 ± 0.0035
- growth (E. coli TESEC Mtb Alr [2]; [7]): 0.213 ± 0.02
- growth (E. coli TESEC Mtb Alr [2]; [8]): 0.193 ± 0.014
- growth (E. coli TESEC Mtb Alr [2]; [9]): 0.151 ± 0.0071
- growth (E. coli TESEC Mtb Asd; [10]): 0.291 ± 0.042
- growth (E. coli TESEC Mtb Asd; [11]): 0.396 ± 0.047
- growth [4]: 0.557 ± 0.049
- growth (E. coli TESEC Mtb Alr [3]; [12]): 0.422 ± 0.016
- growth (E. coli TESEC Mtb Alr [3]; [13]): 0.339 ± 0.012

SMILES: CC(C)(C)NCC(O)COc1cccc2c1CCC(=O)N2 (configuration not stated) [Carteolol hydrochloride]
- growth [1]: 0.236 ± 0.0081
- growth (E. coli TESEC Mtb Alr [2]; [5]): 0.285 ± 0.02
- growth (E. coli TESEC Mtb Alr [2]; [6]): 0.2521 ± 0.002
- growth (E. coli TESEC Mtb Alr [2]; [7]): 0.197 ± 0.043
- growth (E. coli TESEC Mtb Alr [2]; [8]): 0.181 ± 0.0071
- growth (E. coli TESEC Mtb Alr [2]; [9]): 0.143 ± 0.0038
- growth (E. coli TESEC Mtb Asd; [10]): 0.222 ± 0.024
- growth (E. coli TESEC Mtb Asd; [11]): 0.349 ± 0.1
- growth (E. coli TESEC Mtb Alr [3]; [12]): 0.405 ± 0.009
- growth (E. coli TESEC Mtb Alr [3]; [13]): 0.334 ± 0.0046

SMILES: CCCOc1ccc(C(=O)OCCN(CC)CC)cc1N [Proparacaine hydrochloride]
- growth [1]: 0.228 ± 0.0033
- growth (E. coli TESEC Mtb Alr [2]; [5]): 0.308 ± 0.017
- growth (E. coli TESEC Mtb Alr [2]; [6]): 0.268 ± 0.013
- growth (E. coli TESEC Mtb Alr [2]; [7]): 0.196 ± 0.0096
- growth (E. coli TESEC Mtb Alr [2]; [8]): 0.17 ± 0.0027
- growth (E. coli TESEC Mtb Alr [2]; [9]): 0.153 ± 0.0029
- growth (E. coli TESEC Mtb Asd; [10]): 0.46 ± 0.0053
- growth (E. coli TESEC Mtb Asd; [11]): 0.426 ± 0.025
- growth (E. coli TESEC Mtb Alr [3]; [12]): 0.408 ± 0.017
- growth (E. coli TESEC Mtb Alr [3]; [13]): 0.354 ± 0.024

SMILES: CCC1(c2ccccc2)C(=O)NCNC1=O [Primidone]
- growth [1]: 0.243 ± 0.011
- growth (E. coli TESEC Mtb Alr [2]; [5]): 0.296 ± 0.0094
- growth (E. coli TESEC Mtb Alr [2]; [6]): 0.255 ± 0.0076
- growth (E. coli TESEC Mtb Alr [2]; [7]): 0.201 ± 0.012
- growth (E. coli TESEC Mtb Alr [2]; [8]): 0.18 ± 0.0097
- growth (E. coli TESEC Mtb Alr [2]; [9]): 0.144 ± 0.0039
- growth (E. coli TESEC Mtb Asd; [10]): 0.448 ± 0.024
- growth (E. coli TESEC Mtb Asd; [11]): 0.463 ± 0.043
- growth (E. coli TESEC Mtb Alr [3]; [12]): 0.408 ± 0.015
- growth (E. coli TESEC Mtb Alr [3]; [13]): 0.333 ± 0.0042

SMILES: CCOC(=O)[C@H](CCc1ccccc1)N[C@@H](C)C(=O)N1Cc2ccccc2C[C@H]1C(=O)O [Quinapril HCl]
- growth [1]: 0.218 ± 0.012
- growth (E. coli TESEC Mtb Alr [2]; [5]): 0.29 ± 0.0069
- growth (E. coli TESEC Mtb Alr [2]; [6]): 0.2807 ± 0.0024
- growth (E. coli TESEC Mtb Alr [2]; [7]): 0.155 ± 0.012
- growth (E. coli TESEC Mtb Alr [2]; [8]): 0.21 ± 0.0061
- growth (E. coli TESEC Mtb Alr [2]; [9]): 0.144 ± 0.0052
- growth (E. coli TESEC Mtb Asd; [10]): 0.246 ± 0.03
- growth (E. coli TESEC Mtb Asd; [11]): 0.403 ± 0.052
- growth (E. coli TESEC Mtb Alr [3]; [12]): 0.384 ± 0.015
- growth (E. coli TESEC Mtb Alr [3]; [13]): 0.309 ± 0.011

SMILES: CN(C)CCC=C1c2ccccc2COc2ccccc21 [Doxepin hydrochloride]
- growth [1]: 0.199 ± 0.018
- growth (E. coli TESEC Mtb Alr [2]; [5]): 0.245 ± 0.0099
- growth (E. coli TESEC Mtb Alr [2]; [6]): 0.262 ± 0.011
- growth (E. coli TESEC Mtb Alr [2]; [7]): 0.178 ± 0.0063
- growth (E. coli TESEC Mtb Alr [2]; [8]): 0.134 ± 0.0022
- growth (E. coli TESEC Mtb Alr [2]; [9]): 0.144 ± 0.0036
- growth (E. coli TESEC Mtb Asd; [10]): 0.186 ± 0.034
- growth (E. coli TESEC Mtb Asd; [11]): 0.326 ± 0.032
- growth (E. coli TESEC Mtb Alr [3]; [12]): 0.41 ± 0.0055
- growth (E. coli TESEC Mtb Alr [3]; [13]): 0.342 ± 0.046

SMILES: COc1ccc2c(c1)c(CC(=O)O)c(C)n2C(=O)c1ccc(Cl)cc1 [Indomethacin]
- growth [1]: 0.141 ± 0.0034
- growth (E. coli TESEC Mtb Alr [2]; [5]): 0.186 ± 0.008
- growth (E. coli TESEC Mtb Alr [2]; [6]): 0.2 ± 0.0069
- growth (E. coli TESEC Mtb Alr [2]; [7]): 0.124 ± 0.0036
- growth (E. coli TESEC Mtb Alr [2]; [8]): 0.0963 ± 0.0012
- growth (E. coli TESEC Mtb Alr [2]; [9]): 0.105 ± 0.0024
- growth (E. coli TESEC Mtb Asd; [10]): 0.172 ± 0.017
- growth (E. coli TESEC Mtb Asd; [11]): 0.196 ± 0.036
- growth (E. coli TESEC Mtb Alr [3]; [12]): 0.366 ± 0.032
- growth (E. coli TESEC Mtb Alr [3]; [13]): 0.143 ± 0.0065

SMILES: COC(=O)Nc1nc2cc(C(=O)c3ccccc3)ccc2[nH]1 [Mebendazole]
- growth [1]: 0.202 ± 0.005
- growth (E. coli TESEC Mtb Alr [2]; [5]): 0.245 ± 0.021
- growth (E. coli TESEC Mtb Alr [2]; [6]): 0.269 ± 0.0042
- growth (E. coli TESEC Mtb Alr [2]; [7]): 0.189 ± 0.011
- growth (E. coli TESEC Mtb Alr [2]; [8]): 0.168 ± 0.0043
- growth (E. coli TESEC Mtb Alr [2]; [9]): 0.159 ± 0.0019
- growth (E. coli TESEC Mtb Asd; [10]): 0.306 ± 0.021
- growth (E. coli TESEC Mtb Asd; [11]): 0.398 ± 0.078
- growth (E. coli TESEC Mtb Alr [3]; [12]): 0.413 ± 0.0078
- growth (E. coli TESEC Mtb Alr [3]; [13]): 0.342 ± 0.017
